# Legend:
# Assay in all cases: SPOT peptide array binding signal intensity (averaged, normalized) (arbitrary units (background-subtracted, floor 0; scale differs between SH3 domains)); higher = stronger binding of the SH3 domain to the peptide
# AgAbp1 = target: AgAbp1
# Summary of the method: (§1)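 GST-SH3 fusions from four yeast species, purified on glutathione Sepharose, were incubated at 10 μg/ml overnight at 4°C on membranes of synthetic 15-mer peptides in which cysteines were replaced with serines. Binding signal is the normalized, background-subtracted spot intensity averaged over replicates, in domain-specific arbitrary units.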
# AgBbc1 = target: AgBbc1
# Summary of the method: as §1
# AgBem1-D1 = target: AgBem1-D1
# Summary of the method: as §1
# AgBzz1-D1 = target: AgBzz1-D1
# Summary of the method: as §1
# AgBzz1-D2 = target: AgBzz1-D2
# Summary of the method: as §1
# AgCyk3 = target: AgCyk3
# Summary of the method: as §1
# AgFus1 = target: AgFus1
# Summary of the method: as §1
# AgHof1 = target: AgHof1
# Summary of the method: as §1
# AgHse1 = target: AgHse1
# Summary of the method: as §1
# AgLsb1 = target: AgLsb1
# Summary of the method: as §1
# AgLsb4 = target: AgLsb4
# Summary of the method: as §1
# AgMyo5 = target: AgMyo5
# Summary of the method: as §1
# AgNbp2 = target: AgNbp2
# Summary of the method: as §1
# AgRvs167 = target: AgRvs167
# Summary of the method: as §1
# AgSho1 = target: AgSho1
# Summary of the method: as §1
# AgSla1-D1-D2 = target: AgSla1-D1-D2
# Summary of the method: as §1
# AgSla1-D3 = target: AgSla1-D3
# Summary of the method: as §1
# CaAbp1-D1 = target: CaAbp1-D1
# Summary of the method: as §1
# CaAbp1-D2 = target: CaAbp1-D2
# Summary of the method: as §1
# CaBbc1 = target: CaBbc1
# Summary of the method: as §1
# CaBem1-D1 = target: CaBem1-D1
# Summary of the method: as §1
# CaBzz1-D1 = target: CaBzz1-D1
# Summary of the method: as §1
# CaBzz1-D2 = target: CaBzz1-D2
# Summary of the method: as §1
# CaCyk3 = target: CaCyk3
# Summary of the method: as §1
# CaFus1 = target: CaFus1
# Summary of the method: as §1
# CaHof1 = target: CaHof1
# Summary of the method: as §1
# CaHse1 = target: CaHse1
# Summary of the method: as §1
# CaLsb1 = target: CaLsb1
# Summary of the method: as §1
# CaLsb4 = target: CaLsb4
# Summary of the method: as §1
# CaMyo5 = target: CaMyo5
# Summary of the method: as §1
# CaNbp2 = target: CaNbp2
# Summary of the method: as §1
# CaRvs167 = target: CaRvs167
# Summary of the method: as §1
# CaRvs167-3 = target: CaRvs167-3
# Summary of the method: as §1
# CaSho1 = target: CaSho1
# Summary of the method: as §1
# CaSla1-D1-D2 = target: CaSla1-D1-D2
# Summary of the method: as §1
# CaSla1-D3 = target: CaSla1-D3
# Summary of the method: as §1
# ScAbp1 = target: ScAbp1
# Summary of the method: as §1
# ScBbc1 = target: ScBbc1
# Summary of the method: as §1
# ScBem1-D1 = target: ScBem1-D1
# Summary of the method: as §1
# ScBzz1-D1 = target: ScBzz1-D1
# Summary of the method: as §1
# ScBzz1-D2 = target: ScBzz1-D2
# Summary of the method: as §1
# ScCyk3 = target: ScCyk3
# Summary of the method: as §1
# ScFus1 = target: ScFus1
# Summary of the method: as §1
# ScHof1 = target: ScHof1
# Summary of the method: as §1
# ScHse1 = target: ScHse1
# Summary of the method: as §1
# ScLsb1 = target: ScLsb1
# Summary of the method: as §1
# ScLsb2 = target: ScLsb2
# Summary of the method: as §1
# ScLsb3 = target: ScLsb3
# Summary of the method: as §1
# ScLsb4 = target: ScLsb4
# Summary of the method: as §1
# ScMyo3 = target: ScMyo3
# Summary of the method: as §1
# ScMyo5 = target: ScMyo5
# Summary of the method: as §1
# ScNbp2 = target: ScNbp2
# Summary of the method: as §1
# ScPex13 = target: ScPex13
# Summary of the method: as §1
# ScRvs167 = target: ScRvs167
# Summary of the method: as §1
# ScSho1 = target: ScSho1
# Summary of the method: as §1
# ScSla1-D1-D2 = target: ScSla1-D1-D2
# Summary of the method: as §1
# ScSla1-D3 = target: ScSla1-D3
# Summary of the method: as §1
# SpAbp1-D1 = target: SpAbp1-D1
# Summary of the method: as §1
# SpBbc1 = target: SpBbc1
# Summary of the method: as §1
# SpBzz1-D1 = target: SpBzz1-D1
# Summary of the method: as §1
binder,measurement,setting,value
FSRRQSMDIPSKNRN,SPOT peptide array binding signal intensity,AgAbp1,114
same,SPOT peptide array binding signal intensity,AgBbc1,69.8
same,SPOT peptide array binding signal intensity,AgBem1-D1,557
same,SPOT peptide array binding signal intensity,AgBzz1-D1,33
same,SPOT peptide array binding signal intensity,AgBzz1-D2,78.5
same,SPOT peptide array binding signal intensity,AgCyk3,3
same,SPOT peptide array binding signal intensity,AgFus1,248
same,SPOT peptide array binding signal intensity,AgHof1,67.5
same,SPOT peptide array binding signal intensity,AgHse1,550
same,SPOT peptide array binding signal intensity,AgLsb1,15
same,SPOT peptide array binding signal intensity,AgLsb4,24
same,SPOT peptide array binding signal intensity,AgMyo5,16
same,SPOT peptide array binding signal intensity,AgNbp2,660
same,SPOT peptide array binding signal intensity,AgRvs167,4.17
same,SPOT peptide array binding signal intensity,AgSho1,115
same,SPOT peptide array binding signal intensity,AgSla1-D1-D2,54
same,SPOT peptide array binding signal intensity,AgSla1-D3,11
same,SPOT peptide array binding signal intensity,CaAbp1-D1,266
same,SPOT peptide array binding signal intensity,CaAbp1-D2,313
same,SPOT peptide array binding signal intensity,CaBbc1,384
same,SPOT peptide array binding signal intensity,CaBem1-D1,686
same,SPOT peptide array binding signal intensity,CaBzz1-D1,475
same,SPOT peptide array binding signal intensity,CaBzz1-D2,308
same,SPOT peptide array binding signal intensity,CaCyk3,25
same,SPOT peptide array binding signal intensity,CaFus1,602
same,SPOT peptide array binding signal intensity,CaHof1,0.5
same,SPOT peptide array binding signal intensity,CaHse1,225
same,SPOT peptide array binding signal intensity,CaLsb1,4
same,SPOT peptide array binding signal intensity,CaLsb4,412
same,SPOT peptide array binding signal intensity,CaMyo5,47.8
same,SPOT peptide array binding signal intensity,CaNbp2,1460
same,SPOT peptide array binding signal intensity,CaRvs167,96.7
same,SPOT peptide array binding signal intensity,CaRvs167-3,1.75
same,SPOT peptide array binding signal intensity,CaSho1,691
same,SPOT peptide array binding signal intensity,CaSla1-D1-D2,982
same,SPOT peptide array binding signal intensity,CaSla1-D3,552
same,SPOT peptide array binding signal intensity,ScAbp1,74
same,SPOT peptide array binding signal intensity,ScBbc1,34
same,SPOT peptide array binding signal intensity,ScBem1-D1,88.5
same,SPOT peptide array binding signal intensity,ScBzz1-D1,48
same,SPOT peptide array binding signal intensity,ScBzz1-D2,102
same,SPOT peptide array binding signal intensity,ScCyk3,8.5
same,SPOT peptide array binding signal intensity,ScFus1,405
same,SPOT peptide array binding signal intensity,ScHof1,2
same,SPOT peptide array binding signal intensity,ScHse1,566
same,SPOT peptide array binding signal intensity,ScLsb1,56.8
same,SPOT peptide array binding signal intensity,ScLsb2,1
same,SPOT peptide array binding signal intensity,ScLsb3,350
same,SPOT peptide array binding signal intensity,ScLsb4,126
same,SPOT peptide array binding signal intensity,ScMyo3,41.5
same,SPOT peptide array binding signal intensity,ScMyo5,13
same,SPOT peptide array binding signal intensity,ScNbp2,846
same,SPOT peptide array binding signal intensity,ScPex13,586
same,SPOT peptide array binding signal intensity,ScRvs167,70.5
same,SPOT peptide array binding signal intensity,ScSho1,458
same,SPOT peptide array binding signal intensity,ScSla1-D1-D2,1260
same,SPOT peptide array binding signal intensity,ScSla1-D3,851
same,SPOT peptide array binding signal intensity,SpAbp1-D1,118
same,SPOT peptide array binding signal intensity,SpBbc1,17
same,SPOT peptide array binding signal intensity,SpBzz1-D1,573
